Counter-ions that a name gives are not always drawn.
Test system: CLZ3 (HCA2 human fibroblast dual HR-NHEJ reporter)
Experiment: HR repair efficiency (tdTomato+ cells) relative to control (log10 fold); higher = more homologous recombination
Details: 5 µM; doxycycline 0.5 ug/mL
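Also: compound given one day before doxycycline, which switches on I-SceI endonuclease expression to create double-strand breaks within the integrated reporter.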

Row | Compound | HR repair efficiency (log10)
1 | O=C(/C=C/c1ccc(O)c(O)c1)OC[C@H]1O[C@@H](OCCc2ccc(O)c(O)c2)[C@H](O)[C@@H](O)[C@@H]1O [Calceolarioside B] | 0.193
2 | C/C=C(/C)C(=O)O[C@H]1[C@@H](OC(=O)CC(C)C)c2c(ccc3ccc(=O)oc23)OC1(C)C [Praeruptorin E] | -0.0529
3 | C[C@@]12C[C@H](c3ccoc3)O[C@@]13C[C@H](OC3=O)[C@H]1[C@H]2C[C@@H]2C[C@H]1C(=O)O2 [Diosbulbin B] | 0.0545
4 | NCCCC(=O)O [g-Aminobutyric acid] | 0.0647
5 | O=Cc1ccc(CO)o1 [5-Hydroxymethylfurfural] | 0.0126
6 | COC(=O)C1=CO[C@@H](O[C@@H]2O[C@H](CO)[C@@H](O)[C@H](O)[C@H]2O)[C@H]2[C@@H]1[C@H](O)C[C@]2(C)OC(C)=O [8-O-Acetyl Shanzhiside Methyl Ester] | -0.109
7 | O=C(O)[C@H]1O[C@@H](Oc2cc(O)c3c(=O)cc(-c4ccc(O)cc4)oc3c2)[C@H](O)[C@@H](O)[C@@H]1O [Apigenin-7-O-Glucronide] | 0.161
8 | Cc1c(O)c(C)c2c(c1O)C(=O)C[C@@H](c1ccc(O)cc1)O2 [Farrerol] | 0.437
9 | C/C=C(/C)C(=O)O[C@@H]1[C@H](OC(=O)CC(C)C)c2c(ccc3ccc(=O)oc23)OC1(C)C [Praeruptorin C] | 0.00182
10 | O=Cc1ccc(O)cc1 [4-Hydroxybenzaldehyde] | 0.0974
11 | C/C1=C/CC[C@H](C)C(=O)C[C@@H](C(C)C)C(=O)C1 [Curdione] | 0.0177
12 | CC(C)(O[C@@H]1O[C@H](CO)[C@@H](O)[C@H](O)[C@H]1O)[C@H]1Cc2cc3ccc(=O)oc3cc2O1 [Nodakenin] | 0.0112
13 | c1ccc([C@H]2CN3CCSC3=N2)cc1 [Levamisole hydrochloride] | -0.0158
14 | O=C(O)/C=C/C(=O)O [Fumaric Acid] | 0.136
15 | CC(C)=CCc1cc2c(cc1O)O[C@H](c1ccc(O)cc1)CC2=O [Bavachin] | 0.0642
16 | C[C@H](CCC(=O)O)[C@H]1CC[C@H]2[C@@H]3[C@H](O)C[C@@H]4C[C@H](O)CC[C@]4(C)[C@H]3CC[C@]12C [Chenodeoxycholic Acid] | 0.00712
17 | OCc1ccc(O[C@@H]2O[C@H](CO)[C@@H](O)[C@H](O)[C@H]2O)cc1 [Gastrodin] | 0.307
18 | C[C@H]1O[C@@H](O[C@H]2CC[C@@]3(C)[C@@H](CC[C@]4(C)[C@@H]3C=C[C@]35OC[C@@]6(CCC(C)(C)C[C@H]63)[C@@H](O)C[C@]54C)[C@]2(C)CO)[C@H](O)[C@@H](O[C@@H]2O[C@H](CO)[C@@H](O)[C@H](O)[C@H]2O)[C@H]1O [Saikosaponin a] | -0.315
19 | CC(C)=CC(O)C/C(C)=C/COc1c2ccoc2cc2oc(=O)ccc12 (stereo not given) [Notopterol] | 0.151
20 | O=C1c2cccc(O)c2C(=O)c2c(O)cccc21 [1,8-Dihydroxyanthraquinone] | -0.106

Row | Compound | HR repair efficiency (log10)
21 | CCCCCCC[C@H](O)CC(=O)CCc1ccc(O)c(OC)c1 [8-Gingerol] | 0.0341
22 | C[N+]1(C)CCCC1C(=O)O (stereo not given) [Stachydrine Hydrochloride] | 0.12
23 | C[C@H](CCC(=O)O)[C@H]1CC[C@H]2[C@@H]3CC[C@@H]4C[C@H](O)CC[C@]4(C)[C@H]3C[C@H](O)[C@]12C [Deoxycholic acid] | 0.0026
24 | O=C(O)[C@H]1O[C@@H](Oc2cc3oc(-c4ccc(O)cc4)cc(=O)c3c(O)c2O)[C@H](O)[C@@H](O)[C@@H]1O [Scutellarin] | 0.0441
25 | COc1ccc2c(c1OC)CN(C)CCc1cc3c(cc1C(=O)C2)OCO3 [Allocryptopine] | 0.04
26 | COC(=O)C1=CO[C@@H](O[C@@H]2O[C@H](CO)[C@@H](O)[C@H](O)[C@H]2O)[C@H]2[C@@H]1C(=O)C[C@@H]2C [Verbenalin] | 0.178
27 | O=c1oc2c(O)c(O)cc3c(=O)oc4c(O)c(O)cc1c4c23 [Ellagic acid] | -0.0224
28 | C=C1CCC[C@]2(C)C[C@]3(O)OC(=O)C(C)=C3C[C@@H]12 [Atractylenolide Iii] | 0.0542
29 | COC(=O)C1=CO[C@@H](O)[C@@H]2C(CO)=CC[C@H]12 [Genipin] | 0.00524
30 | Oc1cc(O)c2c(c1)O[C@H](c1ccc(O)c(O)c1)[C@H](O)C2 [Epicatechin (EC)] | -0.306
31 | CCC/C=C1\OC(=O)C2=C1CCC1C3C=C4C(=O)O/C(=C\CCC)C4(CC3)C21 (stereo not given) [Levistilide A] | 0.0314
32 | C[C@@H]1O[C@@H](O[C@H]2[C@H](O[C@H]3CC[C@@]4(C)[C@@H](CC[C@]5(C)[C@@H]4CC=C4[C@@H]6CC(C)(C)CC[C@]6(C(=O)O[C@@H]6O[C@H](CO[C@@H]7O[C@H](CO)[C@@H](O)[C@H](O)[C@H]7O)[C@@H](O)[C@H](O)[C@H]6O)CC[C@]45C)[C@]3(C)CO)OC[C@H](O)[C@@H]2O)[C@H](O)[C@H](O[C@@H]2O[C@H](CO)[C@@H](O)[C@H](O)[C@H]2O)[C@H]1O [Macranthoidin A] | 0.0324
33 | C[C@@H]1O[C@@H](OC[C@H]2O[C@@H](Oc3cc(O)c4c(c3)O[C@H](c3ccc(O)cc3)CC4=O)[C@H](O)[C@@H](O)[C@@H]2O)[C@H](O)[C@H](O)[C@H]1O [Narirutin] | -0.053
34 | CC(C)=CCC[C@](C)(O[C@@H]1O[C@H](CO)[C@@H](O)[C@H](O)[C@H]1O)[C@H]1CC[C@]2(C)[C@@H]1[C@H](O)C[C@@H]1[C@@]3(C)CC[C@H](O)C(C)(C)[C@@H]3[C@@H](O[C@@H]3O[C@H](CO)[C@@H](O)[C@H](O)[C@H]3O)C[C@]12C [Ginsenoside Rg1] | 0.0737
35 | COc1c2ccoc2c(OC[C@@H](O)C(C)(C)O)c2oc(=O)ccc12 [Byakangelicin] | -0.0476
36 | O=C(/C=C/c1ccc(O)cc1)C1=C(O)C(O)([C@@H]2O[C@H](CO)[C@@H](O)[C@H](O)[C@H]2O)C(O)=C([C@@H]2O[C@H](CO)[C@@H](O)[C@H](O)[C@H]2O)C1=O (stereo not given in full) [Hydroxysafflor yellow A] | 0.0597
37 | Oc1cc(O)c2cc(O)c(-c3ccc(O)c(O)c3)[o+]c2c1 [Cyanidin Chloride] | 0.00943
38 | C/C=C/C#CC#C[C@@H](O)[C@@H](/C=C/CCCO)O[C@@H]1O[C@H](CO)[C@@H](O)[C@H](O)[C@H]1O [Lobetyolin] | 0.131
39 | CCCCCC=CC(=O)CCc1ccc(O)c(OC)c1 [6-Shogaol] | -0.0794
40 | Oc1cc(O)c2c(c1)O[C@H](c1ccc(O)c(O)c1)[C@H](O)[C@H]2c1c(O)cc(O)c2c1O[C@H](c1ccc(O)c(O)c1)[C@H](O)C2 [Procyanidin B2] | -0.122

Reference: the supplement of paper PMC7380943
